Hits are enriched below; roughly 4% of the tested compounds scored in any of these assays.
DUSP3 inh: blocks human VHR1 dual specificity phosphatase; P51452; recombinant VHR phosphatase, pNPP absorbance; inhibition, % at 13.3 µM; 0.52% of 290,000 active; in the data active means inhibition above about 50%
Target sequence (P51452 whole entry, looked up): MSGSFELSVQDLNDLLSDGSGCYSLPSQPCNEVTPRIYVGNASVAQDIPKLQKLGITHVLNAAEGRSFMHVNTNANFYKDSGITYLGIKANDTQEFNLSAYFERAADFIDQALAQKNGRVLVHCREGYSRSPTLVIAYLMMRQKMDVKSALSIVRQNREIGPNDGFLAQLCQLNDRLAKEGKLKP
BoNT-F LC inh: BoNT F light chain protease inhibition; Multiplex microsphere protease cleavage assay, flow cytometry; inhibition, % at 10 µM; 0.22% of 360,000 active; in the data active means inhibition above about 35%, passing the limit was not always enough; inconclusive means no clear call, values can overlap the other calls; further: plate controls were buffer without enzyme for full effect and enzyme alone for no effect
BoNT A protease: inhibitors of Botulinum neurotoxin A light chain protease | multiplex microsphere protease substrate cleavage, flow cytometry | inhibition, % at 10 µM | 0.17% of 360,000 active | AID 588499; further: plate controls were buffer without enzyme for full effect and enzyme alone for no effect
Bead autofluor: compound fluorescence in toxin protease inhibitor counterscreen; compound autofluorescence counterscreen, microsphere flow cytometry; hits give high values; fluorescence intensity (no concentration beside the values); 3.1% of 360,000 active; AID 624483; in the data active means fluorescence intensity above about 16000; inconclusive means no clear call, values can overlap the other calls
Anthrax LF prot: blocks Bacillus anthracis lethal factor protease | 0.12% of 360,000 active | multiplex microsphere protease cleavage assay, LF | P15917 | AID 588501 | inhibition, % at 10 µM; further: plate controls were buffer without enzyme for full effect and enzyme alone for no effect
MazF activator: increases E. coli MazEF RNase cleavage of RNA. FAM/BHQ RNA-DNA oligo cleavage fluorescence, 5 h. activation, % at 20 µM. 0.32% of 350,000 active; in the data active means activation above about 50%
Target sequence (P0AE70 whole entry, looked up): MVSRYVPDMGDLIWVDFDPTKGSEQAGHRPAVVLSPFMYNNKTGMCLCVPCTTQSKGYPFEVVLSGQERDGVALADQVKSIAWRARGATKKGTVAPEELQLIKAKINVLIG
Numbers without * were called inactive; ? = inconclusive; . = no result given. Unless noted, no stated cut-off is given here; in the data, active means inhibition above about 30%; inconclusive means no clear call, values can overlap the other calls; inactive means below that.

SMILES	DUSP3 inh	BoNT-F LC inh	BoNT A protease	Bead autofluor	Anthrax LF prot	MazF activator
COc1ccc(/C=C(/C#N)c2cccnc2)cc1OC	-10.7	-9.0	-0.6	6072	13.4	6.6
O=C(c1ccccc1)c1c[nH]c(C(=O)NCCCN2CCOCC2)c1	32.9	0.0	?	22011*	-0.8	5.0
CN(CC(=O)Nc1ccc(Cl)cc1)C(=O)c1ccc(N2CCCC2=O)cc1	.	.	.	.	.	0.7
CCCn1c(SCC(=O)Nc2nc3c(s2)CCCC3)nc2c1c(=O)n(C)c(=O)n2C	3.1	-1.6	-0.6	23637*	-0.5	11.4
Cc1ccc(COc2ccsc2-c2n[nH]c(=S)n2C)cc1	17.4	2.9	2.0	22046*	-2.3	6.2
CC(=O)NCCn1c(SCc2cc(=O)n3cc(Cl)ccc3n2)nc2ccccc2c1=O	-2.0	3.7	?	21005*	-0.2	5.5
COc1ccccc1NC(=O)c1csc2c1CCCC2	9.6	1.0	?	19509*	-3.5	-1.3
COc1cccc(NC(=O)COC(=O)c2ccc(S(=O)(=O)NCc3ccco3)cc2)c1	-27.7	-8.7	-3.1	23475*	-1.3	4.3
COC(=O)c1nn(-c2ccc(OC)cc2)c(=O)cc1Oc1ccccc1	20.8	3.0	1.7	21753*	-1.0	-2.3
O=C(CCNS(=O)(=O)c1cccc(C(F)(F)F)c1)NCc1ccco1	.	1.8	-0.4	2912	-2.3	-0.1
O=c1c2ccccc2[nH]c(=S)n1C1CCCCC1	-0.7	7.9	0.6	2674	0.4	8.8
Cc1ccc(S(=O)(=O)Cc2ccc(C(=O)NCCCN3CCN(C)CC3)o2)cc1	-8.6	-3.6	?	23094*	-2.2	3.7
COc1cc(-c2nc(-c3ccccc3)c(-c3cccs3)[nH]2)cc(OC)c1O	19.6	-2.1	-1.4	24448*	-0.3	15.4
COC(=O)c1ccccc1NC(=O)c1ccco1	-7.3	4.3	-0.1	2121	-0.4	4.7
Cn1c(=O)c2c(nc(SCCCO)n2Cc2ccccc2Cl)n(C)c1=O	1.8	1.8	0.9	16181*	-2.0	-11.1
CCOC(=O)c1c(C)[nH]c(C(=O)COC(=O)CCC(=O)c2ccc3c(c2)OCCO3)c1C	-0.8	-5.8	-0.7	10241	-5.3	0.2
CN1CCN(NC(=O)CN2C(=O)/C(=C/c3c(Cl)cccc3Cl)SC2=S)CC1	31.1	8.9	1.0	4385	-5.2	2.0
CN1CCN(c2nc3c(c(=O)[nH]c(=O)n3C)n2CCCSc2ncccn2)CC1	-19.0	0.2	0.6	22784*	-1.1	0.8
CCOC(=O)c1c(NC(=S)Nc2ccc(OC)cc2)sc2c1CCCCC2	7.3	1.1	5.6	2088	-0.7	-9.0
CCOP(=O)(OCC)/C(=N/OC(=O)c1ccccc1C)C(N)=O	1.7	-2.5	1.4	10322	0.3	5.3
Cc1ccc(-n2c(N)c(S(=O)(=O)c3ccccc3)c3nc4ccccc4nc32)cc1	3.3	0.9	0.8	2631	3.8	-9.3
O=C(Cn1nc(-c2ccc(Cl)cc2)ccc1=O)NCc1ccc2c(c1)OCO2	8.2	2.6	-0.2	4429	2.0	4.5
COc1ccc(CCNC(=O)c2ccc(Cl)c(S(=O)(=O)N(C)c3ccccc3)c2)cc1	26.5	-1.9	-0.7	9294	0.1	-1.5
Cn1c(CCN2CCN(c3ccc(F)cc3)CC2)nc2cc(NC(=O)c3ccco3)ccc21	28.6	-4.1	0.0	24006*	-1.7	3.1
COc1ccc(C(=O)CNc2ccc3ccccc3c2)cc1	3.0	-4.8	0.5	3202	-1.1	-3.0
SMILES	DUSP3 inh	BoNT-F LC inh	BoNT A protease	Bead autofluor	Anthrax LF prot	MazF activator
Cc1nnc(SCc2ccc(F)cc2Cl)s1	21.3	-2.1	-0.4	19791*	0.1	7.8
CCn1c(CSc2nc3ccccc3[nH]2)n[nH]c1=S	6.1	2.1	1.6	23009*	-0.6	0.2
COc1ccc(C2N(C(=O)N3CCOCC3)CCN2S(=O)(=O)c2ccc(C)cc2)cc1 (stereo not drawn)	19.4	-0.7	0.0	22397*	1.2	-13.5
O=C(CSCCO)Nc1ccc([N+](=O)[O-])cc1	51.7*	-4.0	0.0	2293	-2.2	5.4
COc1cccc(-c2ccc(C#N)c(SCC(=O)NCCc3cccc(Cl)c3)n2)c1	20.8	-5.0	-0.7	10407	-0.2	-26.7
COc1ccc(C(=O)N2CCC(C(=O)Nc3ccccc3OC)CC2)cc1	10.8	-2.7	?	22688*	-1.3	8.2
Nc1nnc(Cc2ccc(F)cc2)s1	4.8	-1.4	1.4	4021	4.4	-9.2
O=C(Nc1ccccc1)c1cccnc1N1CCCC1	6.5	-7.0	?	17182*	-4.9	-3.6
COCCNc1nc2ccccc2n2cnnc12	9.5	-13.2	2.5	3105	-2.7	7.5
CN1CCN(c2ccc(NC(=O)COc3ccccc3)cc2Cl)CC1	24.9	-3.5	2.6	5927	-0.2	-10.8
CC1=C(C(=O)OCC2CCCO2)C(c2ccccc2)C2=C(CCCC2=O)N1 (stereo not drawn)	3.9	-0.5	-0.3	4901	2.1	4.4
COc1ccccc1-n1c(SCC(=O)N2CCCCC2)nc2cccnc21	24.4	-20.7	-0.7	3738	1.2	-2.1
CN1C(=O)NC(c2ccccc2)C2=C1CN(CCc1ccccc1)C2=O (stereo not drawn)	29.1	-1.5	?	20821*	0.0	-4.2
Cc1cccc(S(=O)(=O)c2c(N)n(/N=C/c3cccnc3)c3nc4ccccc4nc23)c1	17.4	-1.9	0.4	5409	2.5	-34.5
COc1cccc(CNCC(O)(c2ccc(Cl)cc2)c2ccc(Cl)cc2)c1	21.3	-12.2	-0.3	23322*	-3.3	-6.7
CCCCCc1nc2sc3c(c2c(=O)n1NC(=O)c1ccc([N+](=O)[O-])cc1)CC(C)(C)OC3	21.9	-2.7	-0.5	2615	-0.3	16.1
COc1ccc(NC(=O)C23CC4CC(C2)CC(n2cnc(Br)n2)(C4)C3)cc1OC	16.6	-4.1	?	16534*	-4.1	-0.5
NC(=O)CSc1nnc(-c2cnccn2)n1-c1ccccc1	-1.4	-0.6	-0.1	2835	-1.3	2.0
Brc1cnc(N2CCCC2)nc1N1CCOCC1	-5.7	-0.3	?	21599*	0.2	-4.9
C[N+]1(CC(=O)Nc2ccc(F)cc2)CCN(C(=O)c2ccco2)CC1	43.0	2.7	0.3	16539*	-1.6	-1.0
CCOC(=O)/C(C#N)=C/C=C1\C=Cc2ccccc2N1CC	6.0	178.5*	-0.1	119384*	45.8*	-25.3
COc1cccc(CN2CC(C(=O)N3CCCC3)CCC2=O)c1 (stereo not drawn)	12.9	-1.3	-0.7	5890	1.2	10.7
COc1ccc(C2CC(C(F)(F)F)n3nc(C(=O)O)cc3N2)cc1 (stereo not drawn)	5.4	0.5	0.2	4014	-0.9	-3.3
CN1CCN(C2=C(Cl)C(=O)C(c3cnc(N4CCCCC4)s3)=C(Cl)C2=O)CC1	17.7	-22.9	4.4	19751*	-8.0	-4.9
Cc1cc(C)n(CC(C)Nc2nc3nonc3nc2N2CCCCC2)n1 (stereo not drawn)	7.8	-5.0	-0.4	4969	-1.7	0.8
Cc1ccc(CNC(=O)C2CC2c2ccccc2)cc1 (stereo not drawn)	4.4	-4.0	0.0	2466	-1.5	3.3

Bioassay records deposited in PubChem by several laboratories.
